From PubChem BioAssay AID493170 (National Center for Advancing Translational Sciences (NCATS), 2011)
Records with an inconclusive call do not appear. Unmarked numbers belong to inactive results. The source made the active and inactive calls. The call rests on the fitted dose curve; in most records, active means well fitted inhibition curve with a large enough effect; inconclusive means small, poorly fitted or top-dose-only effect, or effect the other way; inactive means flat fitted curve, though single readings scatter.

These compounds were tested against Ubiquitin carboxyl-terminal hydrolase 2 (Homo sapiens) (UniProt O75604) (assay: Ub-rhodamine 110 based assay for inhibitors Ubiquitin-specific Protease USP2a). Conditions: USP2a Ub-rhodamine110 cleavage, fluorescence; series mostly up to 38.3 µM; activity change, negative = inhibition: at the top concentration.
Sequence of Ubiquitin carboxyl-terminal hydrolase 2 (Homo sapiens) (O75604 whole entry, looked up): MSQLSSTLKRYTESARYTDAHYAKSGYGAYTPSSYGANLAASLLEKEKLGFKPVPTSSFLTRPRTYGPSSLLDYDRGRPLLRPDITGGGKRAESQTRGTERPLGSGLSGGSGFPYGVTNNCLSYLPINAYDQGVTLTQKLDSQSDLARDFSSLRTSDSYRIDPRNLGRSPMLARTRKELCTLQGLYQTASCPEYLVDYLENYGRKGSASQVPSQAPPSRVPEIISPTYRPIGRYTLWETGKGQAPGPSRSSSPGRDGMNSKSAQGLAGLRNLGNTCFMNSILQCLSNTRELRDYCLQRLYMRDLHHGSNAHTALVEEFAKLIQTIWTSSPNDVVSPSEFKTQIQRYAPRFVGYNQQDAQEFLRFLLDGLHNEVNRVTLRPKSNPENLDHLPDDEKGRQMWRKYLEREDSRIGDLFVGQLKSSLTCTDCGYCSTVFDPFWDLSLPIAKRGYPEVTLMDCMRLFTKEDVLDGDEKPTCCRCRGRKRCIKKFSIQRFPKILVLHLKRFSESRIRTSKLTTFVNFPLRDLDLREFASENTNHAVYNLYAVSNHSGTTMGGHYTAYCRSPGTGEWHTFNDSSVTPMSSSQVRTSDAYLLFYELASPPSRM
Summary of the method: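 5 nM USP2a preincubated with compounds for 30 min at RT in 20 mM Tris-HCl pH 8.0, 2 mM CaCl2, 2 mM beta-mercaptoethanol, 0.05% CHAPS. Cleavage of 150 nM Ub-rhodamine 110 read kinetically (Ex 485/Em 531) for 7 min.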
Further: nearly all actives have a fitted effect of over 50% in size.
On the % scale 0 is the no-effect control and ±100 the full control effect; potency means the concentration at half of the fitted maximal effect.

| SMILES | activity change, negative = inhibition [%] | Potency |
| --- | --- | --- |
| CN(C)CCOCCP(=O)(c1ccccc1)c1ccccc1 | -0.767 |  |
| COC(=O)c1cc2sc(Cl)cc2n1Cc1nc(-c2ccccc2)oc1C | 0.719 |  |
| COC(=O)c1[nH]c2ccc(C)cc2c1NC(=O)CN1CCCc2ccccc21 | -15.7 |  |
| O=C(COc1ccccc1)Nc1nnc(-c2ccc(Cl)s2)o1 | -14 |  |
| O=C1c2ccccc2C(=O)N1CCC1=CCCCC1 | -8.94 |  |
| C#CCOCCOCCOCCNc1nc(N2CCN(C(=O)CCCCCCCCCCNC(=O)[C@H]([C@@H](C)CC)n3cc(CCCCCN)nn3)CC2)nc(N2CCN(C(=O)CCCCCCCCCCNC(=O)[C@H]([C@@H](C)CC)n3cc(CCCCN=C(N)N)nn3)CC2)n1 |  | 12.6 µM (active) |
| CCCn1c(NC(=O)c2ccc(Br)cc2)nc2ccccc21 | 0.793 |  |
| Cc1cccc(C)c1-n1cccc1/C=C1\SC(=S)N(c2cccc(C(=O)O)c2)C1=O |  | 7.94 µM (active) |
| Cc1noc(C)c1NC(=O)Nc1ccc2c(c1)C(=O)N([C@H](C)CO)C[C@H](C)[C@@H](CN(C)S(=O)(=O)c1ccccc1)O2 | -2.56 |  |
| COCc1cc(C)nc(OCC(=O)N/N=C\c2cc(C)n(-c3cccc(C(F)(F)F)c3)c2C)c1C#N | -13.8 |  |
| Nn1c(Nc2ccccc2)nc2ccccc2c1=O | -0.213 |  |
| CCN(CC)S(=O)(=O)c1ccc(-c2nnc(SCC(=O)Nc3ccc4c(c3)OCO4)o2)cc1 |  | 10 µM (active) |
| O=C(COC(=O)c1ccc(NS(=O)(=O)c2cccs2)cc1)Nc1nc2c(F)c(F)c(F)cc2s1 |  | 3.55 µM (active) |
| CCc1cc2cccc(C)c2nc1SCC(=O)N1CCN(C(=O)c2ccco2)CC1 | -16.4 |  |
| Cc1cc(C)n2nc(S(=O)(=O)NCCc3ccccc3)nc2n1 | 5.22 |  |
| CC(=O)Nc1ccc(NC(=O)C2CCCN(S(=O)(=O)c3ccc(Cl)cc3)C2)cc1 (centres undefined) | -9.2 |  |
| COc1cc(/C=C/c2cc[n+](C)cc2)ccc1OCC(=O)Nc1ccc(Cl)c(Cl)c1 | -14.5 |  |
| CCOc1ccc(NC(=O)N(CCCN2CCOCC2)Cc2cccnc2)cc1 | 3.46 |  |
| Cc1nc2ccccc2c2oc(C(=O)NCCN3CCN(C)CC3)cc12 | -12.3 |  |
| O=C(Nc1ccncc1)c1ccc(S(=O)(=O)Nc2ccccc2)cc1 | -4.98 |  |

| SMILES | activity change, negative = inhibition [%] | Potency |
| --- | --- | --- |
| O=C(/C=C\c1ccco1)c1ccc(NC(=O)c2ccco2)cc1 |  | 10 µM (active) |
| CC1(C)CC(=O)C2=C(C1)N(Cc1ccco1)C(=O)NC2(C(F)(F)F)C(F)(F)F | 2.14 |  |
| CC(=O)c1ccc2c(c1)C1C=CCC1C(C(=O)O)N2 (centres undefined) |  | 10 µM (active) |
| Cc1ccc(C)c(S(=O)(=O)c2c(N)n(/N=C/c3ccco3)c3nc4ccccc4nc23)c1 | -23.7 |  |
| CC(=O)OCC(=O)Nc1ccc(Cl)cc1Cl | -6 |  |
| CN(C)CCCN1C(=O)C(=O)/C(=C(/O)c2ccncc2)C1c1cccnc1 (centres undefined) | -1.84 |  |
| C=C1c2c(Cl)ccc(O)c2C(O)=C2C(=O)[C@]3(O)C(O)=C(C(N)=O)C(=O)[C@@H](N(C)C)[C@@H]3[C@@H](O)C12 (some centres undefined) |  | 6.31 µM (active) |
| CC1(C)CC(=O)C2=C(C1)NCN(CCCN1CCOCC1)C2 | 1.43 |  |
| O=C(Nc1cccc(Cl)c1)Nc1nnc(CC2=CCCCC2)s1 | -2.08 |  |
| COc1ccc(S(=O)(=O)N2CCCC2C(=O)NCc2cccs2)cc1 (centres undefined) | -3.06 |  |
| CC(C)n1nc(C(=O)Nc2ccccc2N2CCOCC2)c2ccccc2c1=O | -15.2 |  |
| CSc1ncccc1C(=O)OCC(=O)N1CCOCC1 | 17.7 |  |
| CC(=O)c1cccc(NC(=O)C(C)OC(=O)c2cc(=O)[nH]c3ccccc23)c1 (centres undefined) | -17 |  |
| O=C(O)c1cc(N2N=C(C(F)(F)F)/C(=C/C=C/c3ccco3)C2=O)ccc1Cl |  | 7.08 µM (active) |
| COC(=O)CSc1nnc(NC(=O)C2CC(=O)N(c3ccc(F)cc3)C2)s1 (centres undefined) |  | 11.2 µM (active) |
| Cc1ccc2c(c1)c1c3n2CCN(C(=O)Cn2c(-c4ccccc4)noc2=O)C3CCC1 (centres undefined) | -9.33 |  |
| Cc1ccc(NC(=O)c2onc(C)c2Cl)cc1 | -5.26 |  |
| O=C(Nc1cccc(S(=O)(=O)N2CCCC2)c1)c1cncc(Br)c1 | 5.44 |  |
| Cc1c(N=C/C=C2\N(C)c3ccccc3C2(C)C)c(=O)n(-c2ccccc2)n1C | -6.56 |  |
